Compounds with a hit are over-represented: about 6.6% of the library has one in this group of screens.
HepG2 tox: counter-screen for TGF-b inhibitors: cytotoxicity in HepG2 cells; HepG2 CAGA-GFP viability, ATP luminescence, 18 h; Potency, µM (doses to about 46.1 µM), without a hit: at the highest dose activity change, negative = cytotoxicity, actives largely listed as cytotoxic; 0.76% of 410,000 active; AID 588856
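HepG2 CAGA-GFP cells (1000/well, DMEM with 1% FBS) received compound, then TGF-beta at 500 pg/mL final, and were incubated 18 hours at 37 degrees C. Viability was read by CellTiter-Glo luminescence. Media-only wells were set as complete cell-killing and DMSO as no toxicity.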
HT1080NT lethal: kills 2HG-producing HT-1080-NT fibrosarcoma cells | Potency, µM (titrated, usually from 46.1 µM), inactives show top-dose activity, negative = less viability, hits mostly cytotoxic | 1.6% of 360,000 active | AID 686970 | HT-1080-NT fibrosarcoma viability, CellTiter-Glo ATP luminescence, 48 h;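 also: NT is the 2HG producing partner of a matched IDH1 knockdown line; 0% = DMSO-treated cells and -100% = media-only wells without cells; nearly all actives have a fitted effect of over 55% in size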
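HT-1080-NT; 750 cells/well; 5% FBS RPMI; 48 h compound, 37 degrees C; CellTiter-Glo luminescence; curve fitting and curve-class assignment.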
HT1080 IDH1KD tx: HT-1080 IDH1 knockdown cell toxicity (counter line) | HT-1080 IDH1 knockdown viability, ATP luminescence, 48 h | Potency, µM (highest dose often 46.1 µM), for the others: top-dose activity, negative = toxicity, usual class: cytotoxic | 2% of 360,000 active | AID 686971;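 also: 0% = DMSO wells and -100% = cell-free medium wells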
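Knockdown cells (IDH1KD HT-1080) received compounds 2 h after plating at 750 cells/well and were kept 48 h at 37 °C in 5% FBS RPMI. A CellTiter-Glo luminescence read gave % activity for curve fitting.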
KB-V1 MDR tox: KB-V1 MDR subline cytotoxicity; KB-V1 MDR cells viability, CellTiter-Glo, 72 h; Potency, µM (doses to about 46.1 µM), usual class: cytotoxic; 3.4% of 400,000 active; AID 1347076; also: % is scaled to controls: 0 for no effect and ±100 for the full control effect; nearly all actives have a fitted effect of over 60% in size
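Compound-treated KB-V1 multidrug-resistant cells, 72 h, 37 degrees C; viability by CellTiter-Glo. Fitted qHTS curves give the values.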
KB-3-1 cytotox: kills parental KB-3-1 adenocarcinoma cells; KB-3-1 viability, CellTiter-Glo ATP luminescence, 72 h; Potency, µM (series often up to 46.1 µM), most hits filed as cytotoxic; 1.4% of 400,000 active; also: % is scaled to controls: 0 for no effect and ±100 for the full control effect; nearly all actives have a fitted effect of over 60% in size
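Luminescent ATP read-out (CellTiter-Glo) measures survival of drug-naive KB-3-1 cells after 72 h compound exposure at 37 °C. Titration series was screened from lowest to highest concentration, with DMSO vehicle plates as background controls.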
TGFb inhibitor: inhibitors of TGF-b signaling; HepG2 CAGA-GFP TGF-b/SMAD3 reporter, GFP fluorescence, 18 h; TGF-beta stimulated, 500 pg/mL final; Potency, µM (titrated, usually from 46.1 µM), for inactives: at the top dose activity, negative = inhibition, most hits filed as inhibitors; 1.2% of 410,000 active; AID 588855; also: % is scaled to controls: 0 for no effect and ±100 for the full control effect; nearly all actives have a fitted effect of over 65% in size
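Read-out: total well GFP (ex488/em500-530) summed from mean per-cell fluorescence. Cells: HEPG2 CAGA-GFP, 1% FBS DMEM, 18 h at 37 degrees C with 500 pg/mL final TGF-beta. Unstimulated wells served as the full-inhibition control; stimulated DMSO wells = 0%.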
Starred values were filed as active, the others as inactive; ! = a repeat was not active. Calls follow the shape of the dose curve; as a rule, active = well fitted curve in the direction sought with a large enough effect; inconclusive = small, poorly fitted or top-dose-only effect, or another doubt; inactive = no such curve, though single readings can be large; an effect the other way counts as inactive or inconclusive. Potency is read from the fitted curve at half-maximal effect.

For COc1cc(/C=C2\C(=O)NC(=O)N(c3ccccc3)C2=O)c([N+](=O)[O-])cc1OC the results were HepG2 tox -1%, HT1080NT lethal -13%, HT1080 IDH1KD tx -10%, KB-V1 MDR tox inactive, KB-3-1 cytotox inactive and TGFb inhibitor inconclusive.
Screening COC(=O)C1=C(C(=O)OC)SC2(S1)C(C(=O)OC)=C(C(=O)OC)Sc1c2ssc1=O returned HepG2 tox -107%, HT1080NT lethal 5.2µM*, HT1080 IDH1KD tx 1.2µM*, KB-V1 MDR tox inconclusive, KB-3-1 cytotox inconclusive and TGFb inhibitor inconclusive.
For CC(C)CCOP(=O)(c1ccc(N(C)C)cc1)C(O)c1ccc(Cl)cc1Cl (stereo unspecified) the results were HepG2 tox -170%, HT1080NT lethal 23µM*, HT1080 IDH1KD tx 16µM*, KB-V1 MDR tox inconclusive, KB-3-1 cytotox inconclusive and TGFb inhibitor inconclusive.
For Cn1c(=O)oc2cc(NC(=O)CCl)ccc21 the results were HepG2 tox -73%, HT1080NT lethal inconclusive, HT1080 IDH1KD tx inconclusive, KB-V1 MDR tox inconclusive, KB-3-1 cytotox inconclusive and TGFb inhibitor inconclusive.
For COCOC1CCC2C3CCC4=CC(=O)CCC4=C3C=CC12C (stereo unspecified) the results were HepG2 tox -10%, HT1080NT lethal 11%, HT1080 IDH1KD tx 22%, KB-V1 MDR tox inconclusive, KB-3-1 cytotox inactive and TGFb inhibitor 2%.
Screening Cc1ccc(NC(=O)c2cc(S(=O)(=O)N3CCOCC3)c(Cl)cc2Cl)cc1 returned HepG2 tox -29%, KB-V1 MDR tox inconclusive, KB-3-1 cytotox inconclusive and TGFb inhibitor inconclusive.
`Nc1ccc(CC(N)c2csc(Nc3ncccn3)n2)cc1` (stereo unspecified) gave HepG2 tox -4%, HT1080NT lethal -14%, HT1080 IDH1KD tx -30%, KB-V1 MDR tox inactive, KB-3-1 cytotox inactive and TGFb inhibitor -5%.
For Clc1cccc(CNCCc2c[nH]c3ccccc23)c1 the results were HepG2 tox -4%, HT1080NT lethal 18µM*, HT1080 IDH1KD tx 16µM*, KB-V1 MDR tox inactive, KB-3-1 cytotox inactive and TGFb inhibitor -9%.
Screening CCCCCN1C(=O)c2cc(OC)ccc2[C@@]2(C(=O)OCC)Cc3cc(OC)ccc3[C@@H]12 returned HT1080NT lethal 15µM*, HT1080 IDH1KD tx 13µM*, KB-V1 MDR tox 23µM* and KB-3-1 cytotox 5.8µM*.
`O=C(O)c1cccs1` gave HepG2 tox 16%, KB-V1 MDR tox inactive, KB-3-1 cytotox inactive and TGFb inhibitor 5%.
C[C@]12CC[C@H](O)C[C@H]1CC[C@@H]1[C@@H]2CC[C@]2(C)[C@@H](C3=CC(=O)OC3)CC[C@]12O was read as HepG2 tox -42%, HT1080NT lethal 0.52µM*, HT1080 IDH1KD tx 0.26µM*, KB-V1 MDR tox 1.5µM*, KB-3-1 cytotox 1.6µM* and TGFb inhibitor inconclusive.
`CCCC12CN3CC(CCC)(CN(C1)C3c1ccccn1)C2=O` (stereo unspecified) gave HepG2 tox 13%, HT1080NT lethal 1%, HT1080 IDH1KD tx 0%, KB-V1 MDR tox 2.6µM*!, KB-3-1 cytotox inactive and TGFb inhibitor 15%.
`Clc1ccc(C(OCCN2CCCCC2)c2ccccc2)cc1` (stereo unspecified) gave HepG2 tox -1%, HT1080NT lethal -2%, HT1080 IDH1KD tx inconclusive, KB-V1 MDR tox inconclusive, KB-3-1 cytotox inactive and TGFb inhibitor -5%.
`CCOc1ccc2nc(NC(=O)c3cccn(Cc4ccc(Cl)cc4)c3=O)sc2c1` gave HepG2 tox -13%, KB-V1 MDR tox inactive, KB-3-1 cytotox inactive and TGFb inhibitor 8%.
For Cn1c(O)c(C=NC2CCCCC2)c(=O)[nH]c1=S the results were HepG2 tox -7%, HT1080NT lethal 4%, HT1080 IDH1KD tx 23%, KB-V1 MDR tox inactive, KB-3-1 cytotox inactive and TGFb inhibitor -5%.
Screening CC1=CC2OC3CC4OC(=O)C=CC=CC(=O)OCCC(C)C(O)C(=O)OCC2(CC1)C4(C)C31CO1 (stereo unspecified) returned HT1080NT lethal 0.16µM*, KB-V1 MDR tox 0.1µM*, KB-3-1 cytotox 0.037µM* and TGFb inhibitor 0%.
For Cc1ccc(S(=O)(=O)N2CCCCC2)cc1NC(=O)Nc1ccc(Cl)cc1Cl the results were HepG2 tox -8%, HT1080NT lethal 7%, HT1080 IDH1KD tx 7%, KB-V1 MDR tox inactive, KB-3-1 cytotox inactive and TGFb inhibitor inconclusive.
`Cc1cc(C)[n+](Cc2ccccc2)cc1C(N)=O` gave HepG2 tox -22%, HT1080NT lethal inconclusive, HT1080 IDH1KD tx 1%, KB-V1 MDR tox inactive, KB-3-1 cytotox inactive and TGFb inhibitor -7%.
For CCOc1cc2c(cc1OCC)-n1cccc1C(c1ccc(C(C)C)cc1)NC2 (stereo unspecified) the results were HepG2 tox -165%, HT1080NT lethal 16µM*, HT1080 IDH1KD tx 21µM*, KB-V1 MDR tox inconclusive, KB-3-1 cytotox inconclusive and TGFb inhibitor inconclusive.
Cc1cccc(-n2c(CC3C(=O)Nc4ccc(C)cc43)nc3ccccc3c2=O)c1 (stereo unspecified) was read as HepG2 tox -15%, KB-V1 MDR tox inactive, KB-3-1 cytotox inactive and TGFb inhibitor -25%.
Cc1c(C(=O)NCc2ccc(Cl)c(Cl)c2)sc(=O)n1Cc1ccc(S(=O)(=O)N(C)C)cc1 was read as HepG2 tox -22%, HT1080NT lethal -12%, HT1080 IDH1KD tx inconclusive, KB-V1 MDR tox inconclusive, KB-3-1 cytotox 8.2µM* and TGFb inhibitor inconclusive.
Screening C=C1C(=O)O[C@H]2[C@H]1[C@H](OC(=O)CC(=O)O[C@@H]1C[C@@H](C)[C@@H]3C=CC(=O)[C@@]3(C)[C@H]3OC(=O)C(=C)[C@H]13)C[C@@H](C)[C@H]1C=CC(=O)[C@]12C returned HepG2 tox -65%, HT1080NT lethal inconclusive, HT1080 IDH1KD tx inconclusive, KB-V1 MDR tox inactive, KB-3-1 cytotox inactive and TGFb inhibitor inconclusive.
For NC(=Nc1ccccc1)NN=Cc1c[nH]c2ccccc12 the results were HepG2 tox -45%, HT1080NT lethal inconclusive, HT1080 IDH1KD tx inconclusive, KB-V1 MDR tox 2.6µM*, KB-3-1 cytotox inconclusive and TGFb inhibitor inconclusive.
Screening CCCCCCC(C)(C)c1ccc([C@@H]2C[C@H](O)CC[C@H]2CCCO)c(O)c1 returned HepG2 tox 10µM*!, HT1080NT lethal 2.6µM*, HT1080 IDH1KD tx 4.6µM*, KB-V1 MDR tox inconclusive, KB-3-1 cytotox inconclusive and TGFb inhibitor 13µM*.
Screening C=CCNC(=S)Nc1ccc(OC(=O)Nc2ccc(Cl)c(Cl)c2)cc1 returned HepG2 tox -4%, HT1080NT lethal -2%, HT1080 IDH1KD tx -8%, KB-V1 MDR tox inactive, KB-3-1 cytotox inactive and TGFb inhibitor inconclusive.

Bioassay records: PubChem, National Center for Advancing Translational Sciences (NCATS)
